# Measurements reported in PubChem BioAssay AID504832 (National Center for Advancing Translational Sciences (NCATS), 2011).
# The whole screen tested about 310,000 compounds, of which about 18,000 (5.8%) were called active. Another 22% or so got no clear call; they are omitted. The call rests on the fitted dose curve; in most records, active means well fitted inhibition curve with a large enough effect; inconclusive means small, poorly fitted or top-dose-only effect, or another doubt; inactive means no such curve, though single readings can be large or run the other way. Many of the other results were omitted from the sample, so actives are more common in it than they were.
# Experiment: Primary qHTS for delayed death inhibitors of the malarial parasite plastid, 48 hour incubation
# Settings: P. falciparum luciferase growth in erythrocytes; series mostly up to 28.7 µM; activity change, negative = inhibition: at the top concentration
# Description: The goal of this screen is to discover new antimalarial compounds that act by inhibiting the development of the apicoplast in the malarial parasite Plasmodium falciparum. The biochemical processes that make this organelle essential for erythrocytic stage parasites are not well understood. However, antibiotics such as azithromycin and tetracycline, which target the apicoplast translational machinery, have a potent antimalarial effect.
# We have developed a cell-based assay that measures parasite growth based on the expression of an integrated copy of a firefly luciferase reporter. To detect small molecules that cause this "delayed death" phenotype, erythrocytes infected with the luciferase-expressing parasites were incubated with compounds for either one or two generations, corresponding to 48 and 96 hours, respectively. Compounds that inhibit parasite growth in the second generation, but not the first, should be enriched in antimalarials that target the apicoplast. Growth inhibition is detected by a decrease in luciferase activity.
# Assay Provider: David Fidock and Eric Ekland, Columbia University
# Keywords: NIH Roadmap, MLPCN, MLI, MLSMR, qHTS, NCGC, qHTS, malaria, luciferase, viability
# Four microliters of culture medium (RPMI 1640 with 0.5% w/v Albumax (GIBCO), 24 mM sodium bicarbonate and 10 ug/mL gentamycin) were dispensed by a Multi-drop Combi into white solid 1536-well plates (Grenier) and 23 nL compound was added by a pin tool. Four microliters of infected erythrocytes (2% hematocrit, 0.1% parasitemia final concentration) in culture medium were dispensed and the plates incubated for 48 hours at 37 C in 5% CO2. Two microliters of luciferase detection reagent was added and luminescence was detected by a ViewLux (PerkinElmer) reader.
# On the % scale 0 is the no-effect control and ±100 the full control effect; potency means the concentration at half of the fitted maximal effect.
SMILES,"activity change, negative = inhibition",Potency
CCCCn1nc(C(=O)Nc2cccc(C(=O)NC3CC3)c2)c2ccccc2c1=O,,11.7 µM (active)
CCOC(=O)C1(Cc2ccc(O)cc2)NC(c2ccccc2F)C2C(=O)N(C)C(=O)C21 (stereo not drawn),-6.8% (inactive),
CC(=O)c1cccc(OCc2cc(C(=O)NC(C)Cc3cccnc3)no2)c1 (stereo not drawn),0% (inactive),
Cc1nc2ccc(C(=O)N/N=C/c3ccc(O)cc3)cc2[nH]1,4.56% (inactive),
CCC(=O)Nc1ccc2c(c1)nc(CCN1CCN(c3ccccn3)CC1)n2C,6.45% (inactive),
CC(=O)c1cccc(NC(=O)C2CCN(C(=O)c3ccccc3Cl)CC2)c1,2.74% (inactive),
COc1ccc(Cl)cc1NC(=O)c1cccc(N2C(=O)C3CC=CCC3C2=O)c1 (stereo not drawn),20.4% (inactive),
Nc1cc(=O)nc(SCc2ccccc2)n1Cc1ccco1,-0.468% (inactive),
CC(OC(=O)CCCc1c[nH]c2ccccc12)C(=O)Nc1ccc(S(N)(=O)=O)cc1 (stereo not drawn),19% (inactive),
O=C(C[n+]1cc(Br)cc2ccccc21)c1ccc(F)cc1,,11.7 µM (active)
O=C(Cn1cc(-c2nnnn2-c2ccc(Cl)cc2)c(=O)c2ccccc21)c1ccccc1,,1.65 µM (active)
CN(Cc1ccccc1)C(=O)c1ccc(NC2=NC3CS(=O)(=O)CC3S2)cc1 (stereo not drawn),49.1% (inactive),
N=c1oc2ccccc2cc1C(=O)NCc1ccccc1,23.7% (inactive),
OC(COc1cccc2ccccc12)CN1CCN(c2ccccn2)CC1 (stereo not drawn),8.07% (inactive),
CCCC1(C(=O)OC)NC(c2ccco2)C2C(=O)N(C)C(=O)C21 (stereo not drawn),11.4% (inactive),
CCN(CC)c1ccc2oc(=O)c(C)nc2c1,,1.47 µM (active)
COc1ccc(S(=O)(=O)N2CCC(C(=O)N3CCc4ccccc4C3)CC2)cc1OC,-23.1% (inactive),
CC(C)c1ccc(NC(=O)COC(=O)c2ccc(CN3CCCC3=O)cc2)cc1,1.29% (inactive),
COc1cccc(N(Cc2nnc3n2CCCCC3)C(=O)Nc2ccccc2F)c1,6.97% (inactive),
COc1cccc(C2CC(c3cccs3)=NN2C(=O)CSC2=NCCS2)c1OC (stereo not drawn),,10.4 µM (active)
COc1ccc(C(=O)c2c(C)c(CCC#N)n3ccccc23)c(OC)c1,-8.61% (inactive),
CCCCNC(=O)N1CCCC(N(C)CCc2ccc(OC)c(OC)c2)C1 (stereo not drawn),-0.406% (inactive),
COc1ccc(CC2(CO)CCN(Cc3cnn(C)c3)CC2)cc1,2.96% (inactive),
O=C(O)C1=NN(c2c(F)c(F)cc(F)c2F)C(=O)CC1,19.6% (inactive),
Cn1c(SCC(=O)N2CCOCC2)nnc1-c1ccc2ncccc2c1,17% (inactive),
Oc1ccc(N=Nc2nccs2)c(O)c1,,9.28 µM (active)
CN(C)S(=O)(=O)c1cccc(NC(=O)Cc2ccsc2)c1,-7.53% (inactive),

SMILES,"activity change, negative = inhibition",Potency
Cc1cccc(OCC(=O)NCCNC(=O)c2cccnc2)c1,5.02% (inactive),
COc1ccc(N2CCN(C(=O)c3ccccc3NC(=O)C3=C(C)OCCS3)CC2)cc1,-28.6% (inactive),
Cc1ccc(S(=O)Cc2ccc(C(=O)N3CCN(C4CCCCC4)CC3)o2)cc1 (stereo not drawn),8.56% (inactive),
CCCn1nc(NS(=O)(=O)c2ccc(F)cc2)c2cc3ccccc3nc21,20.1% (inactive),
NC(=O)C1CCN(C(=O)COc2ccc3c4c(c(=O)oc3c2)CCC4)CC1,-3.55% (inactive),
CN(Cc1ccccc1)c1nc2c(c(=O)[nH]c(=O)n2C)n1CCSc1nc2ccccc2[nH]1,,8.28 µM (active)
Oc1ccc(/C=N/Nc2ccc(C(F)(F)F)cn2)cc1O,25.2% (inactive),
CCCNC(=O)c1cnc(-c2ccccc2)nc1-c1ccccc1,0.447% (inactive),
Cc1ccc(Cn2c(C)nc3c(c2=O)c2nc4ccccc4nc2n3Cc2ccco2)cc1,,5.86 µM (active)
COc1cc(COCC(O)CN2CCN(Cc3ccc4c(c3)OCO4)CC2)cc(OC)c1OC (stereo not drawn),0% (inactive),
Cc1ccc(NC(=O)COc2ccc(-n3ccnc3)cc2)cc1Cl,,9.28 µM (active)
O=[N+]([O-])c1ccc(Oc2ccc(F)cc2Br)c2ccncc12,,14.7 µM (active)
COc1ccccc1N(CC(=O)Nc1ccccc1C(=O)N1CCCC1)S(C)(=O)=O,1.53% (inactive),
COc1ccccc1OC(C)C(=O)Nc1ccc(S(=O)(=O)Nc2nccs2)cc1 (stereo not drawn),-1.18% (inactive),
CC(C)N(C(=O)COC(=O)c1ccccc1C(=O)N1CCN(c2ccc(F)cc2)CC1)C(C)C,-3.05% (inactive),
COc1cc(/C=C2\CCCc3c2nc2ccccc2c3C(=O)O)cc(Cl)c1O,7.14% (inactive),
CC[C@]1([C@H]2O[C@@H]([C@@H]3O[C@](O)(CO)[C@@H](C)C[C@H]3C)C[C@H]2C)CC[C@@H]([C@]2(C)CC[C@@]3(C[C@@H](O)[C@@H](C)[C@@H]([C@H](C)[C@H](OC)[C@H](C)C(=O)O)O3)O2)O1,,0.0169 µM (active)
COC(=O)c1ccc(NC(=O)CSc2nc(N)c(NC(=O)c3ccc(Br)o3)c(=O)[nH]2)cc1,3.29% (inactive),
O=[N+]([O-])C(=c1ccc2c(c1)N1C3=C(CCCC3)CC3CCCCC31N=2)[N+](=O)[O-] (stereo not drawn),,2.94 µM (active)
COc1cc2c(cc1OC)C(c1cccc([N+](=O)[O-])c1)=NCC2,-14.1% (inactive),
CC(C(=O)NC1CCCC1)N1CCN(S(=O)(=O)c2ccccc2Cl)CC1 (stereo not drawn),-12% (inactive),
CCC(=O)Nc1cc(C(F)(F)F)ccc1N1CCCC1,22.6% (inactive),
O=C(COc1ccc(Cl)cc1)Nc1ccc2oc(=O)ccc2c1,-2.67% (inactive),
CCn1c(CC(=O)Nc2ccccc2C)nnc1SCC(=O)NC1=NCCS1,-5.51% (inactive),
O=C(NCCC1CCCCN1S(=O)(=O)c1ccccc1)C(=O)NCC1CCCO1 (stereo not drawn),31.8% (inactive),
CCc1noc(C)c1C(=O)N1CCCSC1=Nc1ccccc1OC,-6.15% (inactive),
